Compound activity: PubChem BioAssay, Broad Institute
The list is a sample of the results.
aSyn UTR act – Activators working through SNCA 5'UTR binding (MLPCN). alpha-synuclein 5'UTR reporter, activators screen. activity score, % (tested at 7.5 µM), hits read low. 300,000 compounds, 7.1% hits. AID 1814; in the data active = activity score below about -60%
Of the large screens only hits and unclear results are named; the others gave an inactive call.

Cn1c(CN2CCCCC2)nc2cc(NC(=O)c3ccccc3)ccc21	aSyn UTR act -73
O=C(CSc1ccccc1)NCc1ccccc1	aSyn UTR act -69
Cc1c2c(nc3ccccc13)CCC(C(C)(C)C)C2 (stereo not given)	aSyn UTR act -116
O=C(c1ccccc1-c1nc(-c2ccc(Cl)cc2)no1)N1CCCC1	aSyn UTR act -251
Cc1[nH]n(C(N)=S)c(=O)c1N=Nc1ccc(Br)cc1	aSyn UTR act -90
CCc1nnc(NC(=O)CSc2ccc(-c3nc4ccc(C)cc4[nH]3)cn2)s1	aSyn UTR act -159
Nc1ccc2nc(-c3cc(Cl)c(N)c(Cl)c3)[nH]c2c1	aSyn UTR act -279
CCOC(=O)N/N=C/c1ccc(F)cc1F	aSyn UTR act -77
C=CCn1cccc(C(=O)Nc2ccc(C)c(C)c2)c1=O	aSyn UTR act -124
CC1=NN(c2ccccc2)C(=O)/C1=C/c1cc2cc(C)ccc2nc1N1CCCCC1	aSyn UTR act -106.7
CCOC(=O)c1sc(N)c(C(=O)OCC)c1C	aSyn UTR act -65
O=C(Nc1nc2ccccc2n1CCN1CCOCC1)c1cn(-c2ccccc2)nc1-c1ccccc1	none
COCCNC(=S)N/N=C(\C)c1ccccc1O	aSyn UTR act -161
Clc1ccc(-c2nc3ccccc3[nH]2)cn1	aSyn UTR act -63
O=C(Nc1nc(=O)c2ccccc2s1)c1ccccc1	aSyn UTR act -156.6
CCn1nc(NC(=O)C2CCCO2)c2cc3cc(C)ccc3nc21 (stereo not given)	aSyn UTR act -90
CCOc1cc(/C=C/C(=O)c2ccc(O)cc2)ccc1OCC(=O)N(C)C	aSyn UTR act -94.1
O=c1cc(-c2ccccc2)[nH]c2cc(Cl)ccc12	none
Clc1ccc(COn2nnc3ccccc32)c(Cl)c1	aSyn UTR act -151
Cc1ccc(-c2onc3ccc(C(=O)O)cc23)cc1	aSyn UTR act -200
N=C1SCC(=O)N1c1nc(-c2ccccc2)cs1	aSyn UTR act -159
N/C(Cc1nc(-c2ccc(Br)cc2)cs1)=N\O	aSyn UTR act -95.8
C=CCNc1nc(-c2cc3ccccc3o2)cs1	aSyn UTR act -73
Oc1cccc(/C=N/Nc2ccc(Cl)nn2)c1	aSyn UTR act -171
COc1cccc(NC(=O)/C=C/c2ccco2)c1	aSyn UTR act -158
CCOC(=O)C(C)On1c(-c2cccc(Cl)c2)nc2ccc([N+](=O)[O-])cc21 (stereo not given)	aSyn UTR act -62
O=c1c2ccccc2sc2ccc(Cl)cc12	aSyn UTR act -106
CC(=O)Nc1ccc(Nc2nc(-c3cc4ccccc4oc3=O)cs2)cc1	aSyn UTR act -449.4
Nc1ccc(-c2nc3ccccc3s2)cn1	aSyn UTR act -110
CCNC(=S)N/N=C/c1sc(N2CCCCC2)nc1-c1cccs1	aSyn UTR act -102
Cc1ccc(C)c(NC(=O)c2cnn(-c3ccccc3)c2C)c1	aSyn UTR act -81.4
O=Cc1c(NCc2ccco2)nc2ccccn2c1=O	aSyn UTR act -89
COc1ccccc1C(=O)N(CCC1CCCN1C)c1nc2ccccc2s1 (stereo not given)	aSyn UTR act -103
CCN(CC)c1ccc(C(=O)Nc2ccccc2)cc1[N+](=O)[O-]	aSyn UTR act -151.5
CCNc1nc(N)nc(Oc2ccc(C(=O)OC)cc2)n1	aSyn UTR act -71
CCOc1ccc(N(CC(=O)NCc2ccc(OC)cc2)S(C)(=O)=O)cc1	aSyn UTR act -81
Nc1ccc(Oc2cccc(Oc3ccc(N)cc3)c2)cc1	none
O=[N+]([O-])c1cccnc1Oc1ccc(OCc2ccccc2)cc1	aSyn UTR act -79
CN1CCN(C(c2ccc(Br)cc2)c2cc(Cl)c3cccnc3c2O)CC1 (stereo not given)	none
CC(C)C(=O)N1CCN(c2nc3ccc(Cl)cc3s2)CC1	aSyn UTR act -140
COc1ccc(/C=N/NC(=O)CCn2cnc(-c3ccccc3)c2-c2ccccc2)cc1	none
Cc1ccc(C(=O)Nc2nc(C)c(C(=O)N(C)C)s2)o1	aSyn UTR act -77
Cn1cc(Cl)c(C(=O)Nc2nc3ccc([N+](=O)[O-])cc3s2)n1	aSyn UTR act -68
CCN(CC)c1ccc(CNc2ccc(Br)cn2)cc1	aSyn UTR act -103
Cc1sc(NC(=O)c2ccc(F)cc2)c(CN2CCCCCC2)c1C	aSyn UTR act -174
OCCOCCNc1ncnc2c1cnn2-c1ccc(Cl)cc1	aSyn UTR act -93
CN1CCN(C(=O)c2cc(COc3ccccc3)on2)[C@@H](c2ccccc2)C1	aSyn UTR act -166
COc1ccc(-c2nc3nc(C)cc(C)n3n2)cc1	aSyn UTR act -135
CN(c1cccc(NC(=O)COc2ccc(Cl)cc2Cl)c1)S(C)(=O)=O	aSyn UTR act -131
COc1cccc(-n2ccnc2SCC(=O)Nc2nccs2)c1	aSyn UTR act -73.1
O=C(N/N=C/c1ccccc1O)c1cccc(C(F)(F)F)c1	none
O=C(OCCN1C(=O)c2cccc3c(N4CCOCC4)ccc(c23)C1=O)c1ccc(Cl)cc1Cl	none
O=C(CSc1n[nH]c(-c2ccccc2)n1)c1ccccc1	aSyn UTR act -84.4
Cc1ccc(NC(=O)c2ccccn2)c(Br)c1	aSyn UTR act -103.3
CCn1c(C)cc(C=C2C(=O)c3ccccc3C2=O)c1C	aSyn UTR act -92
Cc1cccn2c(=O)c(C=Nc3ccc(Cl)cc3)c(NCCO)nc12	aSyn UTR act -91
CCOC(=O)N1CCN(C(=O)c2ccc(C#CC3(O)CCCCC3)cc2)CC1	aSyn UTR act -63.8
